Experimental data published in PubChem BioAssay.
The list shows a part of the results. Active and inactive are the calls of the source.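 How the source made its calls: active means mean inhibition of at least 40% at 20 µM; inactive means the rest.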

Assay: apoptosome-driven caspase-3 activation blockers – biochemical, fluorescence, DEVD-Rh110, 20 µM, confirmation (AID 504614);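 further: plate controls were DMSO wells for no effect and DEVD-CHO caspase inhibitor control wells for full effect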
Settings: reconstituted apoptosome, caspase-3 DEVD-Rh110 fluorescence; at 20 µM; stronger effect = higher value

inhibition, inactive:
CCOc1c(Br)cc(/C=C2\C(=O)N(CCC#N)N=C2C)cc1OC 13.1%
NC(N)=NCCCc1cn(CC(=O)N2CCNCC2)nn1 9.2%
CC(=O)Nc1ccc(Nc2cc(C)nc(Nc3ccc(NC(C)=O)cc3)n2)cc1 10.4%
Cc1ccc(S(=O)(=O)N2CCN(C(=O)c3ccccc3-c3nc4ccccc4s3)CC2)c(C)c1 34.1%
CCCCNC(=O)C(C)N(CCN(C)C)C(=O)CCCCCN1C(=O)NC(c2ccc(Cl)cc2)C(C(=O)OCc2ccccc2)=C1C (stereo not given) 22.9%
CN1CCN(c2ccccc2NC(=O)COc2ccc(C3CCCCC3)cc2)CC1 7.86%
Oc1ccc(N=Cc2c(O)ccc3ccccc23)cc1 19.4%
CCC(C)(C)c1ccc(OCC(=O)N(C)C)c(C(C)(C)CC)c1 17.9%
CCOC(=O)N1CCC(c2cc(=O)n(-c3ccccc3)[nH]2)CC1 32.4%
Cc1cc(C)n(-c2nc(SCC(=O)N3CCCC3)c3c4c(sc3n2)CCCC4)n1 26.4%
CCc1ccc(CNC(=O)C2CCN(c3nnc(C)c4c(C)n(-c5ccc(C)cc5)nc34)CC2)cc1 13.2%
CCC(=O)Nc1c(S(=O)(=O)c2ccccc2)c2nc3ccccc3nc2n1Cc1ccccc1 16.3%
C#CCOCCOCCOCCNc1nc(N2CCN(C(=O)CCCCCCCCCCNC(=O)[C@H](CCCCN)n3cc(C)nn3)CC2)nc(N2CCN(C(=O)CCCCCCCCCCNC(=O)[C@H](CO)n3cc(CCCSC)nn3)CC2)n1 4.3%
Cc1cc2oc3ccc(NCCC4CCCN4C)cc3c(=O)c2cc1C (stereo not given) 10.1%
O=C(N/N=C\c1cccnc1)c1cc(-c2ccccc2)nc2c(Cl)cccc12 11.8%
CC1=NN(c2ccc(Cl)c(C(=O)O)c2)C(=O)/C1=C/c1ccc(-c2ccccc2[N+](=O)[O-])o1 16.8%
C(=N/Nc1cc(N2CCOCC2)nc(N2CCOCC2)n1)/c1ccccc1 27.8%
CC(C)c1ccccc1OCC(O)CN(CC(O)COc1cccc2ccccc12)C(C)C (stereo not given) 16.9%
CCOC(=O)N1CCC(NC(=O)C(C)n2c3ccccc3c3cnn(C)c(=O)c32)CC1 (stereo not given) 14%
c1ccc2c(CCN3CCNC[C@H]3Cc3cccc4ccccc34)cccc2c1 24.8%
C[C@@H](CN1CCC[C@H]1CN1C(N)=NC[C@@H]1Cc1ccccc1)N1C[C@@H](Cc2ccccc2)N(CCCC2CCCC2)C1=N 11.8%
Cc1ccc2c(c1)C1CN(C)CCC1N2S(=O)(=O)c1ccc(Oc2ccc([N+](=O)[O-])cc2)cc1 (stereo not given) 20.2%
CC(NC(=O)c1ccccc1SCC(=O)N1CCCC1)c1ccccc1 (stereo not given) 22.9%
Cc1ccc2nc(N3CCN(C(=O)c4ccco4)CC3)sc2c1 15.7%
COc1cccc(-c2sc3ccc(OC)cc3c2-c2ccc(OCCN3CCCCC3)cc2)c1 4.75%
CCN1C(=NCc2ccc(OC)cc2)N[C@@H](CCc2ccccc2)[C@H](C(=O)NCc2ccc(OC)cc2)[C@H]1C 4.13%
c1ccc(CSc2nnc(-c3ccco3)c(-c3ccco3)n2)cc1 29.4%
O=C(O)c1cc(Cl)c(Cl)cc1C(=O)Nc1cccc2ncccc12 1.69%
C=CCn1c(N)c(C(=O)OCC(C)C)c2nc3ccccc3nc21 19.4%

inhibition, active:
CCCCCCCCCCOC(=O)Cn1c(COc2cccc(OC)c2)[n+](C)c2ccccc21 74.8%
CC(C)CC[n+]1ccn(C2=C([O-])c3ccccc3C(=O)/C2=N\S(=O)(=O)c2ccccc2)c1 62.6%
Cc1[nH]n(-c2ccccc2)c(=O)c1/C=N/NC(=O)c1ccoc1C 62%
COc1ccc(C(CNC(=O)c2ccc(S(=O)(=O)Nc3ccccc3F)cc2)N(C)C)cc1 (stereo not given) 43.8%
CCCCCCc1cc2cc(-c3nnc(-c4ccccc4)o3)c(=O)oc2cc1O 76%
CCN(CC)CCOc1ccc2c(c1)C(=NNC(=O)c1ccccn1)c1cc(OCCN(CC)CC)ccc1-2 56.1%
COc1ccc(S(=O)(=O)/N=C2\C=C(NS(=O)(=O)c3ccccc3)C(=O)c3ccccc32)cc1 52.3%
O=C(CCCN1CCc2[nH]c3ccc(F)cc3c2C1)c1ccc(F)cc1 65.3%
O=C1NNC(c2ccccc2)=N/C1=C\c1ccc(Cl)cc1 43.9%
CN(C)S(=O)(=O)c1ccc2oc(SCC(=O)Nc3ccccc3F)nc2c1 77.8%
C#CCOCCOCCOCCNc1nc(N2CCN(C(=O)CCCCCCCCCCNC(=O)Cn3cc(CCCCCN)nn3)CC2)nc(N2CCN(C(=O)CCCCCCCCCCNC(=O)[C@H](CO)n3cc(CCCSC)nn3)CC2)n1 60.8%
